# Several values for one entry are separate records, joined by “and”; a condition that tells them apart may be missing. Identical values can stand only once. Results filed as inconclusive are left out. Unmarked numbers belong to inactive results. Activity calls are given as the source filed them. Unless noted, calls follow the shape of the dose curve; as a rule, active = well fitted curve in the direction sought with a large enough effect; inconclusive = small, poorly fitted or top-dose-only effect, or another doubt; inactive = no such curve, though single readings can be large; an effect the other way counts as inactive or inconclusive.
# Assays:
# [1] = biological target: Cytochrome P450 2D6 (Homo sapiens) (UniProt P10635); assay: Cytochrome P450 family 2 subfamily D member 6 (CYP2D6) small molecule antagonists: luciferase biochemical (cell-free) qHTS assay (AID 1645840; active = well fitted curve in the direction sought with a large enough effect in the repeat runs; an effect the other way counts as inactive or inconclusive; also: nearly all actives have a fitted effect of over 55% in size; also: potency is read from the fitted curve at half-maximal effect; as to activity change, negative = inhibition: % is scaled to controls: 0 for no effect and ±100 for the full control effect); conditions: P450-Glo CYP2D6 enzyme, luciferin luminescence, 1 h; series mostly up to 57.4 µM
# Sequence of Cytochrome P450 2D6 (Homo sapiens) (P10635 whole entry, looked up): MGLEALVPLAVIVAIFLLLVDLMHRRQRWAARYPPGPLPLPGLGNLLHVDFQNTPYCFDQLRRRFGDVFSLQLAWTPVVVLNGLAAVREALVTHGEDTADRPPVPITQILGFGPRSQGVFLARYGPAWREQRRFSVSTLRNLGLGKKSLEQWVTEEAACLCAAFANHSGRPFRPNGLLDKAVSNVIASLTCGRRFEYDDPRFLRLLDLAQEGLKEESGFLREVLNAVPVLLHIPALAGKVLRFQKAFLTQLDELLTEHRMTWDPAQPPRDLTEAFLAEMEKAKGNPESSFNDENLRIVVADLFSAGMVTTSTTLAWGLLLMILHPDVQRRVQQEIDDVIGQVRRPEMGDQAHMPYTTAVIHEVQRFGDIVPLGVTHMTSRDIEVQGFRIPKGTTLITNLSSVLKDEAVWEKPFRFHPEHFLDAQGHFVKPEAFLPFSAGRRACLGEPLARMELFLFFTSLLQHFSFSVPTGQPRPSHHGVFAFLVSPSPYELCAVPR
# Outline: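 P450-Glo CYP2D6 system: proluciferin substrate converted by enzyme to luciferin, read by luminescence proportional to activity. Enzyme-substrate mix with compound 10 min at room temperature, then NADPH regeneration 1 h before detection reagent.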
# [2] = Primary qHTS for inhibitors of nuclear receptor binding SET domain protein 2 (NSD2) in an isogenic RCH-ACV NSD2 p.E1099K mutant (9B) (AID 1645876); conditions: RCH-ACV NSD2 E1099K (9B) viability, CellTiter-Glo, 72 h; series mostly up to 44.9 µM; also: nearly all actives have a fitted effect of over 70% in size; also: potency is read from the fitted curve at half-maximal effect
# [3] = Primary qHTS for inhibitors of nuclear receptor binding SET domain protein 2 (NSD2) in an RCH-ACV wild type WT cells (2C) (AID 1645877); conditions: RCH-ACV (leukaemia line) NSD2 WT (2C) viability, CellTiter-Glo, 72 h; series mostly up to 44.9 µM; also: nearly all actives have a fitted effect of over 70% in size; also: potency is read from the fitted curve at half-maximal effect
# [4] = biological target: Cytochrome P450 2C9 (Homo sapiens) (UniProt P11712); assay: Cytochrome P450 family 2 subfamily C member 9 (CYP2C9) small molecule antagonists: luciferase biochemical (cell-free) qHTS assay (AID 1645842; active = well fitted curve in the direction sought with a large enough effect in the repeat runs; an effect the other way counts as inactive or inconclusive; also: nearly all actives have a fitted effect of over 55% in size; also: potency is read from the fitted curve at half-maximal effect; as to activity change, negative = inhibition: % is scaled to controls: 0 for no effect and ±100 for the full control effect); conditions: P450-Glo CYP2C9 enzyme assay, luciferin luminescence; series mostly up to 57.4 µM
# Sequence of Cytochrome P450 2C9 (Homo sapiens) (P11712 whole entry, looked up): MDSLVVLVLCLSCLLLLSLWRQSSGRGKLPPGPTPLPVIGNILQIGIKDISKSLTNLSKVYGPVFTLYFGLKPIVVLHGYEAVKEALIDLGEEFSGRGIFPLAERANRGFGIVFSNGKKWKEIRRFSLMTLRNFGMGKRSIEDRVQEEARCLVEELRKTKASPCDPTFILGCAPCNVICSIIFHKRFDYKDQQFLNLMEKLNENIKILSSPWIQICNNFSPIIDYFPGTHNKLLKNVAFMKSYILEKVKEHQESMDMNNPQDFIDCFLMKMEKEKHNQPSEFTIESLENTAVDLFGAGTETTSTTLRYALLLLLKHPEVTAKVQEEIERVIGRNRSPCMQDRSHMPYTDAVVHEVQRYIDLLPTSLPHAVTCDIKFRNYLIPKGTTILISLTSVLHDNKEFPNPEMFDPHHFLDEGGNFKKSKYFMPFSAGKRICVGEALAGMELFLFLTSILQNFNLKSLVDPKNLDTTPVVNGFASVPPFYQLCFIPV
# Outline: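 P450-Glo CYP2C9 system: proluciferin substrate with enzyme in mix containing 0.4% BSA, 10 min at room temperature, then NADPH regeneration solution added and incubated 1 h at 37C. Detection reagent stopped reaction; luminescence read after 20 min as RLU.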
# [5] = biological target: N-terminal Xaa-Pro-Lys N-methyltransferase 1 (Homo sapiens) (UniProt Q9BV86); assay: Confirmatory qHTS for Inhibitors of N-terminal methyltransferase 1 (NTMT1): MTaseGlo Assay (AID 1645874); conditions: NTMT1 enzyme, MTase-Glo SAH luminescence; series mostly up to 100 µM; also: potency is read from the fitted curve at half-maximal effect; nearly all actives have a fitted effect of over 65% in size
# Sequence of N-terminal Xaa-Pro-Lys N-methyltransferase 1 (Homo sapiens) (Q9BV86 whole entry, looked up): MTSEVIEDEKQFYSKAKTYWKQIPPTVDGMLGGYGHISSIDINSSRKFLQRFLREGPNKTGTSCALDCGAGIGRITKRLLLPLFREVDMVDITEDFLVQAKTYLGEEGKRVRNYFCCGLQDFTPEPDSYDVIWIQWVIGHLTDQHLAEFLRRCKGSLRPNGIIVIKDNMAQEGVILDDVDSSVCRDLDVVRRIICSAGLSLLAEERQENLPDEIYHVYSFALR
# Outline: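 Inhibition was derived from luminescence after SAH-to-ATP conversion, scaled between no-enzyme and DMSO wells, then fitted by 4-parameter Hill. Conditions: 125 nM NTMT1, 100 uM SAM, 1 uM SPKRIA, 30 min RT.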
# [6] = biological target: Papain (Carica papaya) (UniProt P00784); assay: Primary qHTS assay for inhibitors of the protease papain (AID 1645873); conditions: papain Z-FR-AMC cleavage, AMC fluorescence; series mostly up to 49.8 µM;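 also: papain turnover of Z-FR-AMC read as the AMC fluorescence gain over 10 min; % is scaled to controls: 0 for no effect and ±100 for the full control effect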
# Sequence of Papain (Carica papaya) (P00784 whole entry, looked up): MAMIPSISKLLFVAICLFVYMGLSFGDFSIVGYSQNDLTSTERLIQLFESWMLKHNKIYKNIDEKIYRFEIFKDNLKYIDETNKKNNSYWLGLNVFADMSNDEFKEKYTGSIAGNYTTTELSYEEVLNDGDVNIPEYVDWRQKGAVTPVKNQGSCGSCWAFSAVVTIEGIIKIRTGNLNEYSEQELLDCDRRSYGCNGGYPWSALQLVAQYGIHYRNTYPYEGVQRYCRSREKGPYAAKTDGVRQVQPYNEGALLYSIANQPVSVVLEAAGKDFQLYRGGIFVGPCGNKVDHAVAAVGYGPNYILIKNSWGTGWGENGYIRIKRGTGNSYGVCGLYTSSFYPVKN
# [7] = biological target: Rap guanine nucleotide exchange factor 3 (Homo sapiens) (UniProt O95398); assay: Confirmatory qHTS for agonist of cAMP-regulated guanine nucleotide exchange factor 3 (EPAC1) (AID 1645881); conditions: EPAC1 Rap1B BODIPY-GDP exchange fluorescence; series mostly up to 154 µM;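 also: EPAC1 catalysed release of BODIPY-GDP from Rap1B seen as fluorescence loss; 100% = effect of cAMP agonist control; nearly all actives have a fitted effect of over 75% in size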
# Sequence of Rap guanine nucleotide exchange factor 3 (Homo sapiens) (O95398 whole entry, looked up): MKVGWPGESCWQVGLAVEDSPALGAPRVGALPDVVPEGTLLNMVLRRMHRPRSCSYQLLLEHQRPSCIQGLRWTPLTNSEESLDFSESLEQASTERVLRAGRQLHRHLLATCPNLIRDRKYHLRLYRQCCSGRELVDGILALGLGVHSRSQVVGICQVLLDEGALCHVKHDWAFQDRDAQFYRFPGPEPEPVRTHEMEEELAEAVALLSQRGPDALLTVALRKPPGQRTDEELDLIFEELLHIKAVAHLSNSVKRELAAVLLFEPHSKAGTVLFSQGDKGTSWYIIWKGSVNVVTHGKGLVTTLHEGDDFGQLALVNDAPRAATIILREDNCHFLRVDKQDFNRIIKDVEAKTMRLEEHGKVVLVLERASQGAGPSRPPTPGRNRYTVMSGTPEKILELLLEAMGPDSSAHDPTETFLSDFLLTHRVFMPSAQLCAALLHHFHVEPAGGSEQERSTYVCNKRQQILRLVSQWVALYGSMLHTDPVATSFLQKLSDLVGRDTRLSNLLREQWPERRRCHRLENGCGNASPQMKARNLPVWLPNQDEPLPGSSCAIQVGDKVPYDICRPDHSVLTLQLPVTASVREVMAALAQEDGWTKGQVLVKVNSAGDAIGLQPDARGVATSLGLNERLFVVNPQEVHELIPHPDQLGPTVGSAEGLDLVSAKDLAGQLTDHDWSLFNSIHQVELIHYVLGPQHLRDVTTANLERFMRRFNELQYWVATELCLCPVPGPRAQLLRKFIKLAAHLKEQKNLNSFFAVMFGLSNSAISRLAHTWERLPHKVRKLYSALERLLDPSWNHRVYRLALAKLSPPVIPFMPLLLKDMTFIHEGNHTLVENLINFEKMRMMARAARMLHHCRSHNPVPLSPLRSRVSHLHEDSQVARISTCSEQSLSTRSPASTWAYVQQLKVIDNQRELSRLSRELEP
structure (smiles),measurement,setting,value
O=C(O)CCNc1cc(N2CCc3ccccc3CC2)nc(-c2ccccn2)n1,"activity change, negative = inhibition",[1],10.8% [at 11.5 µM]
same,Potency,[2],inactive
same,Potency,[3],inactive
Nc1ncnc2c1c(-c1cccc(OCc3ccccc3)c1)cn2C1CC(CN2CCC2)C1 (stereo unspecified),Potency,[1],12 µM (active)
same,Potency,[2],4.59 µM (active)
same,Potency,[3],2.9 µM (active)
CC1(C)CC(=O)c2c(C(F)(F)F)nn(-c3ccc(C(N)=O)c(NC4CCC(O)CC4)c3)c2C1 (stereo unspecified),Potency,[4],6.01 µM (active)
same,Potency,[2],57.8 nM (active) and 83.3 nM (active)
same,Potency,[3],57.8 nM (active) and 83.3 nM (active)
Cc1ccc(NC(=O)c2cccc(N(C)C)c2)cc1NC(=O)c1ccc(O)cc1,Potency,[4],7.56 µM (active)
COc1ccc(CCC(=O)Nc2nc3ccc(Cl)cc3s2)cc1OC,Potency,[1],inactive
same,Potency,[4],6.01 µM (active)
same,Potency,[2],inactive
same,Potency,[3],inactive
Nc1[nH]nc2nnc(-c3c(-c4ccccc4)nn4ccccc34)cc12,Potency,[5],11.2 µM (active)
Cc1cc(OCCCS(C)(=O)=O)cc(C)c1-c1cccc(COc2ccc3c(c2)OC[C@H]3CC(=O)O)c1,Potency,[4],21.3 µM (active)
CN(C)CCOc1cc(-c2cn[nH]c2)ccc1NC(=O)C1COc2ccccc2O1 (stereo unspecified),Potency,[1],2.68 µM (active)
same,Potency,[4],0.674 µM (active)
same,Potency,[3],4.59 µM (active)
COc1nccc(-c2c(-c3ccc(F)cc3)ncn2C2CCC(O)CC2)n1 (stereo unspecified),Potency,[1],inactive
same,Potency,[4],inactive
same,Potency,[3],20.9 µM (active)
CC(C)CN(C[C@@H](O)[C@H](Cc1ccccc1)NC(=O)O[C@H]1CO[C@H]2OCC[C@H]21)S(=O)(=O)c1ccc(N)cc1,Potency,[4],7.56 µM (active)
O=C(CC12CC3CC(CC(C3)C1)C2)Nc1cccc2nc(NCCNCCO)ccc12,Potency,[4],inactive
same,Potency,[2],20.9 µM (active)
same,Potency,[3],20.9 µM (active)
COc1ccc(-c2ccc3ncc4c(c3c2)n(-c2ccc(N3CCNCC3)c(C(F)(F)F)c2)c(=O)n4C)cn1,Potency,[1],inactive
same,Potency,[2],5.2 nM (active) and 14.6 nM (active) and 13.2 nM (active)
same,Potency,[3],7.3 nM (active) and 14.6 nM (active) and 18.6 nM (active)
Cc1cccc(Nc2nc(N[C@@H]3CCCC[C@H]3N)ncc2C(N)=O)c1,Potency,[1],15.1 µM (active)
same,Potency,[2],1.48 µM (active)
same,Potency,[3],1.48 µM (active)
CN(C)CCN(Cc1ccc(Cl)cc1)c1ccccn1,Potency,[1],0.0692 µM (active)
same,Potency,[2],inactive
C=CCc1cccc(C=NNC(=O)CN2CCN(Cc3ccccc3)CC2)c1O,outcome,[6],inactive
CCn1c(-c2nonc2N)nc2cncc(CNC3CCNCC3)c21,Potency,[4],inactive
same,Potency,[2],12.9 µM (active)
same,Potency,[3],11.5 µM (active)
CC1(COc2ccc3c(c2)ncn3-c2ccc3cccc(N4CCC(N)CC4)c3n2)COC1,Potency,[1],15.1 µM (active)
same,Potency,[2],1.83 µM (active) and 1.32 µM (active)
same,Potency,[3],2.05 µM (active) and 1.86 µM (active)
CNC(=O)c1cc(Oc2ccc(NC(=O)Nc3ccc(Cl)c(C(F)(F)F)c3)c(F)c2)ccn1,Potency,[4],9.52 µM (active)
same,Potency,[2],14.5 µM (active)
same,Potency,[3],18.3 µM (active)
CNC(=O)c1ccc2c(C(=Nc3cccc(CN(C)C)c3)c3ccccc3)c(O)[nH]c2c1,Potency,[4],inactive
same,Potency,[2],16.3 µM (active) and 13.2 µM (active)
same,Potency,[3],16.6 µM (active)
O=C(c1ccc(C(=O)N2CCC(N3CCCC3)CC2)c(Nc2ccccc2)c1)N1CCC(N2CCCC2)CC1,Potency,[4],inactive
same,Potency,[2],inactive
same,Potency,[3],inactive
O=C(CO)N1CCC(c2[nH]nc(-c3ccc(Cl)cc3)c2-c2ccncn2)CC1,Potency,[4],6.74 µM (active)
same,Potency,[2],inactive
CCC(=O)N1CCN(c2ccc(-n3c(=O)ccc4cnc5ccc(-c6cnc7ccccc7c6)cc5c43)cc2C(F)(F)F)CC1,Potency,[4],10.7 µM (active)
same,Potency,[2],13.3 nM (active) and 12.9 nM (active)
same,Potency,[3],13.3 nM (active) and 20.4 nM (active)
NC(=O)c1nnn(Cc2cc(Cl)c(C(=O)c3ccc(Cl)cc3)c(Cl)c2)c1N,Potency,[1],26.8 µM (active)
same,Potency,[7],inactive
C[C@H]1COC2=C1C(=O)C(=O)c1c2ccc2c1CCCC2(C)C,Potency,[4],19 µM (active)
CN1CCN(c2cccc(Nc3nc4c(-c5ccc(S(C)(=O)=O)cc5)cccn4n3)c2)CC1,Potency,[4],12 µM (active)
same,Potency,[2],2.06 µM (active) and 5.9 µM (active)
same,Potency,[3],1.63 µM (active) and 8.33 µM (active)
CCCCn1c(=O)n(Cc2ccccc2F)c(=O)c2[nH]c(Cc3ccc(NC(C)=O)cc3)nc21,Potency,[4],6.01 µM (active)
same,Potency,[2],inactive
COc1cc2nccc(Oc3ccc(NC(=O)Nc4cc(C)on4)c(Cl)c3)c2cc1OC,Potency,[4],19 µM (active)
same,Potency,[2],649 nM (active) and 3.72 µM (active)
same,Potency,[3],728 nM (active) and 4.17 µM (active)
C#CCN(C)CC1=Cc2ccccc2Oc2ccccc21,Potency,[2],inactive
same,Potency,[3],inactive
CCCCc1ccc(NS(=O)(=O)c2ccc(C)c(C(=O)N3CCN(c4cccc(C)c4C)CC3)c2)cc1,Potency,[3],inactive
O=C(O)CCC=CCC[C@@H]1[C@H](N2CCCCC2)[C@@H](O)C[C@@H]1OCc1ccc(-c2ccccc2)cc1,Potency,[2],inactive
same,Potency,[3],inactive
COc1cc([C@@H]2c3cc4c(cc3[C@@H](O[C@@H]3O[C@@H]5CO[C@@H](C)O[C@@H]5[C@H](O)[C@@H]3O)[C@H]3COC(=O)[C@H]23)OCO4)cc(OC)c1O,Potency,[2],0.263 µM (active)
same,Potency,[3],0.235 µM (active)
CN1CCN(c2ncc(-c3cc(Cl)cc(Cl)c3Cl)c(N)n2)CC1,Potency,[3],18.6 µM (active)
CN(C(Cc1ccc(OS(=O)(=O)c2cccc3cnccc23)cc1)C(=O)N1CCN(c2ccccc2)CC1)S(=O)(=O)c1cccc2cnccc12 (stereo unspecified),Potency,[2],7.31 µM (active)
same,Potency,[3],6.51 µM (active)
